From PubChem BioAssay
Only some compounds are listed: those with a hit (about 3.9% of all), similar ones and a draw of the others.
ALR inh = inhibitors of human ALR sulfhydryl oxidase, primary screen, biochemical, H2O2 detection, HRP-luminol luminescence, single point. AID 485317, 2010. 290,000 compounds, 3.8% hits. purified ALR, DTT oxidation. inhibition, % (no concentration beside the values). FAD-linked sulfhydryl oxidase ALR (Homo sapiens), P55789;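 active means mean replicate inhibition above about 79%, with every replicate also reaching it, limit read from the data; inconclusive means only one of the two criteria met; inactive means mean below limit and not every replicate reaching it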
SUMO HTRF inh = inhibitors of in vitro SUMOylation cascade, primary screen, biochemical, HTRF, uHTS; HTRF SUMOylation assay, SAE1/SAE2 + UBC9; 290,000 compounds, 0.36% hits; inhibition, % at 35 µM; SUMO-conjugating enzyme UBC9 (Homo sapiens), P63279; in the data active means inhibition above about 50%, passing the limit was not always enough; inconclusive means no clear call, values can overlap the other calls
Target sequence (P63279 whole entry, looked up): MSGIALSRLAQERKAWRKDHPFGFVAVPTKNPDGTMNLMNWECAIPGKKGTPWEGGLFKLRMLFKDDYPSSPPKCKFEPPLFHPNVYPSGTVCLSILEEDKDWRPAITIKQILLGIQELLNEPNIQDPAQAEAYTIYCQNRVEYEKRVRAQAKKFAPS
NTR1 ag = agonists of human NTR1, primary screen, imaging, U2OS cells, beta-arrestin-GFP, high content; Neurotensin receptor type 1 (Homo sapiens), P30989; NTR1-U2OS beta-arrestin-GFP spot imaging, agonist mode; activation, % at 20 µM; 330,000 compounds, 0.17% hits; AID 493036, 2011;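 active means activation at or above 40% of the spot to cytoplasm intensity ratio, with at least 20 cells analyzed; inconclusive means wells under 20 cells, flagged as cytotoxic or low count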
Target sequence (P30989 whole entry, looked up): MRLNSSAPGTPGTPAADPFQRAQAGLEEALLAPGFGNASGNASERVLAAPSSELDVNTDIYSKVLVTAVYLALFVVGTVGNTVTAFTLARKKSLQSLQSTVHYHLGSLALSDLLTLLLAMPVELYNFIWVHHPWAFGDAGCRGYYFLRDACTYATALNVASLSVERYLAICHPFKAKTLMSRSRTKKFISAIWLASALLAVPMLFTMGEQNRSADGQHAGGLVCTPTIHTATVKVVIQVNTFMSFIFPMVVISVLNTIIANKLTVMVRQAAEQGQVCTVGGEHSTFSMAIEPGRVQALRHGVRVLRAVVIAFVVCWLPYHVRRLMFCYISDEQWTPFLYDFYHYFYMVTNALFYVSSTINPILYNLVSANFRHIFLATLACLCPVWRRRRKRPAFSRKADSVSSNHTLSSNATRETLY
Cardio protect = cardioprotection against H2O2-induced cell death, primary screen, uHTS, H9c2 cells, ATPLite luminescence | H9c2 cardiomyocytes, H2O2 injury protection, 2 h | protection from H2O2 cell death, % at 20 µM | 360,000 compounds, 0.63% hits | AID 588492, 2011;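 active means compounds giving at least 50% protection of heart cells from peroxide-induced death in the single-dose screen, raw or plate-pattern-corrected value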
Each line names hits and unclear results; the compound was inactive in the other large screens.

COc1ccc(NS(=O)(=O)c2cccc(C(=O)N(C)CC(=O)Nc3ccc(C)cc3)c2)cc1	none (no result: SUMO HTRF inh)
CCOC(=O)N1CCN(C(=O)CSc2nc3ccccc3c(=O)n2-c2ccccc2)CC1	Cardio protect 52.1
Cc1c(Cl)cccc1NCC(=O)NN=C1CCCC1	none
Cc1ccc(S(=O)(=O)NNC(=O)c2cccnc2)cc1	none
Cc1cc(SCC(=O)N/N=C/c2ccc(O)c(O)c2)nc2ccccc12	none (no result: ALR inh)
CCn1c(=O)n(CC)c2cc(N3CCCC3)c(NC(=O)c3ccccc3OC)cc21	none
CCCCSCc1ccc(C(=O)O)o1	none
CC(Cc1ccc(O)c(O)c1)C(C)Cc1ccc(O)c(O)c1 (stereo not given)	ALR inh 99 (no result: SUMO HTRF inh, Cardio protect)
COc1ccc2c(c1)CC/C(=C\C=C\c1ccccc1)C2=O	none (no result: ALR inh)
Cc1ccccc1OCCCC(=O)Nc1nccs1	ALR inh 94
CCn1c2ccccc2c2nnc(NN)nc21	none
COc1ccc(C(=O)N/C(=C\c2ccccc2)C(=O)Nc2ccc(C(=O)O)cc2)cc1	none
Cc1nnc(NC(=O)c2nc(S(=O)(=O)Cc3ccccc3)ncc2Cl)s1	ALR inh 99
COc1cc(C(=O)N/N=C/c2ccc(OC(=O)c3cccc(C)c3)c(OC)c2)ccc1O	Cardio protect 58.0
O=C(CCc1nc2ccccc2c(=O)[nH]1)OCC(=O)N1CCc2ccccc21	Cardio protect 57
COCCCn1c(SCC(=O)NCc2ccco2)nc2sc3c(c2c1=O)CCC3	ALR inh 94
CCN(CC(=O)Nc1c(F)cccc1F)C(=O)Cc1n[nH]c(=O)c2ccccc12	Cardio protect 59.8 (no result: SUMO HTRF inh)
CC(C)(C)CC(C)(C)Nc1c(-c2ccc(O)cc2)nc2cnccn12	ALR inh 100 (no result: SUMO HTRF inh)
COC(=O)C1(CCSC)NC(c2ccccc2OC)C2C(=O)N(C)C(=O)C21 (stereo not given)	none (no result: ALR inh)
CC(NC(=O)CN(C)S(=O)(=O)c1cnc[nH]1)c1ccccc1 (stereo not given)	none
COc1cc(NC(=O)OCc2ccccc2)c2ncccc2c1	none (no result: ALR inh, SUMO HTRF inh, NTR1 ag)
CC1=CC(C)(C)N2C(=O)C(=Nc3ccc(O)cc3)c3cccc1c32	ALR inh 97
COc1ccc(-c2sc3ccccc3c2/C=C/c2ccc(N)cc2)cc1	none (no result: SUMO HTRF inh)
CN(CCC1CCOCC1)C(=O)CC1C(=O)NCCN1C/C=C/c1ccccc1 (stereo not given)	none
CCOc1ccc(-n2c(C)cc(/C=C3/C(=N)N4C(=NC3=O)SN=C4S(C)(=O)=O)c2C)cc1	ALR inh 97.8
COc1ccccc1OC(=O)CCN1c2ccccc2Sc2ccccc21	ALR inh 88
CS(=O)(=O)Cc1nc2ccccc2n1CC(=O)Nc1cccc(S(=O)(=O)N2CCCC2)c1	none (no result: ALR inh, SUMO HTRF inh, NTR1 ag)
COc1ccc(OC)c(NC(=O)CN(c2ccc(C(C)C)cc2)S(=O)(=O)c2c(C)noc2C)c1	ALR inh 95
CC(C)(C)OC(=O)NCc1ccc(NC(=O)c2nc[nH]c2C(=O)NCCCCCCNC(=O)c2[nH]cnc2C(=O)Nc2ccc(CNC(=O)OC(C)(C)C)cc2)cc1	Cardio protect 51 (no result: SUMO HTRF inh)
Cc1ccc(SCC(=O)N2CCc3ccccc32)cc1	none
Cc1ncc(CO)c2c1Oc1nc(-c3ccccc3)nc(SCC(=O)Nc3cccc(O)c3)c1C2	Cardio protect 63.0
COc1ccc(-c2ccc(/C=C(\NC(=O)c3ccccc3)C(=O)N3CCOCC3)o2)cc1	ALR inh 97.8
O=[N+]([O-])c1cccc(C=Nc2cccc3ccccc23)c1O	SUMO HTRF inh 51
CC/C(=N\NS(=O)(=O)c1ccc(C)cc1)c1ccco1	ALR inh 98
COc1cc(/C=C2\SC(=O)N(c3ccc(Cl)cc3)C2=O)cc([N+](=O)[O-])c1O	SUMO HTRF inh 95 (no result: ALR inh, NTR1 ag)
CCCCNC(=O)C(CC)Sc1nc2sc(C(=O)OC)c(C)c2c(=O)n1N (stereo not given)	none
CC1(C(=O)NS(=O)(=O)C2CC2)CCCN(C(=O)c2ccco2)C1 (stereo not given)	none (no result: ALR inh, SUMO HTRF inh, NTR1 ag)
CCOC(=O)CC(=O)CSCC(=O)Nc1ccc(C)cc1	ALR inh 100
O=C(Nc1cc(Cl)ccc1Cl)c1ccco1	none
Fc1ccc2c(c1)/C(=N/Nc1ccccn1)CCS2	ALR inh 98.7
O=C(NC(=S)Nc1ccc(O)cc1)c1ccccc1Cl	none (no result: ALR inh)
COC(=O)CN1C(=O)C2(OCCCO2)c2cc(Br)ccc21	none
COc1ccc(C(=O)/C=C/Nc2ccc([N+](=O)[O-])cc2C)cc1OC	none
COc1ccc(/C=C2\CN(Cc3ccccc3)C/C(=C\c3ccc(OC)c(O)c3)C2=O)cc1O	Cardio protect 61 (no result: ALR inh)
CC(=O)N1CCN(c2ccc(Nc3ncnc4c3oc3ccccc34)cc2)CC1	ALR inh 99
O=C1ON=C(c2ccccc2)/C1=C/c1ccccc1	none (no result: ALR inh)
Cn1c(SCC(=O)Nc2ccc3[nH]c(=O)[nH]c3c2)nnc1-c1ccccc1	none
N#C/C(=N\Nc1cccc(C(F)(F)F)c1)C(=O)c1csc(-c2cccnc2)n1	ALR inh 97
Cc1ccc(CNC(=O)c2ccccc2N)cc1	none
O=C(Nc1nc(-c2ccccn2)cs1)c1ccc(Cl)s1	ALR inh 87.2
CC(C)CC(=O)Nc1ccc(Oc2ccc(NC(=O)CC(C)C)cc2)cc1	none
O=S(=O)(c1ccc2c(c1)CCN2)N1CCCC1	ALR inh 98 (no result: SUMO HTRF inh)
COc1cc(C(=O)OCCn2c(=O)c3c(ncn3CCN(C)C)n(C)c2=O)cc(OC)c1OC	none
O=C(CSC1=NCCN1)Nc1ccccc1[N+](=O)[O-]	ALR inh 99
CCN(CC)c1ccc(C2C3CCCCC3(O)CCN2C(=O)c2cccs2)cc1 (stereo not given)	none (no result: ALR inh)
CCOC(=O)C1CCN(S(=O)(=O)c2ccc3c4c(cccc24)C(=O)N3)CC1	none
Cc1ccc(Sc2c([N+](=O)[O-])ncn2C)cc1	ALR inh 97.7
COc1cc(/C=N/NC(=O)c2cc(C)oc2C)ccc1O	ALR inh 99
COc1ccc(C(C)=O)cc1COC(=O)c1cnc(C)cn1	none
COc1cc(C#N)c(N=C(SCC#N)N2CCOCC2)cc1OC	ALR inh 98.2
CCCn1c2ccccc2c2nnc(SCCN3CCOCC3)nc21	ALR inh 96
Cc1[nH]n(-c2ccc(F)cc2)c(=O)c1/C=N/c1sc2c(c1C#N)CCCC2	none
Cc1nc2sccn2c(=O)c1S(=O)(=O)Nc1ccc(N2CCN(C)CC2)cc1	ALR inh 97
Cc1c(NC(=O)CSCc2ccc(Cl)cc2Cl)cccc1C(=O)O	ALR inh 98.2
CNc1ncnc2c1ncn2[C@H]1CN(Cc2ccc(F)cc2)C[C@@H](CO)O1	none (no result: ALR inh, SUMO HTRF inh, NTR1 ag)
Nn1c(SCC(=O)NC2CCS(=O)(=O)C2)nc2scc(-c3ccccc3)c2c1=O (stereo not given)	none (no result: SUMO HTRF inh)
COc1ccccc1Nc1nc(-c2sc(NC(=O)c3cccc(Cl)c3)nc2C)cs1	none (no result: Cardio protect)
COC(=O)c1ccc(NC2c3ncccc3C(=O)N2Cc2cccs2)cc1 (stereo not given)	none
Cc1ccc2cc(CCNC(=O)c3ccc(S(=O)(=O)N4CCCCC4)cc3)c(=O)[nH]c2c1	none
O=c1oc2ccc3ccccc3c2cc1-c1nnc(-c2ccccc2)o1	Cardio protect 80.5
O=C(Cc1ccccc1)NCCSCc1ccco1	none
COC(=O)c1cccc(NC(=O)/C=C/c2ccc([N+](=O)[O-])cc2)c1	none
